The results in this text go back to PubChem BioAssay (NCATS).

Records with an inconclusive call do not appear. Where a call stands in place of a potency, no number is given. Calls of active or inactive are those of the source. Calls follow the shape of the dose curve; as a rule, active = well fitted curve in the direction sought with a large enough effect; inconclusive = small, poorly fitted or top-dose-only effect, or another doubt; inactive = no such curve, though single readings can be large; an effect the other way counts as inactive or inconclusive.

The target in test [1] is Aldehyde dehydrogenase, mitochondrial (Homo sapiens) (UniProt P05091). As to the kind of experiment: qHTS for Inhibitors of the Aldehyde Dehydrogenase Family (ALDH2) Primary screen (AID 2061308). Also: nearly all actives have a fitted effect of over 55% in size. The settings on record: ALDH2 enzyme inhibition qHTS, 1536-well; series mostly up to 56 µM. In general terms: qHTS replaces the single test concentration by a dilution series.
The target in test [2] is Retinaldehyde dehydrogenase 3 (Homo sapiens) (UniProt P47895). Description: qHTS for Inhibitors of the Aldehyde Dehydrogenase Family (ALDH1A3) Primary screen (AID 2061315). The settings on record: ALDH inhibition qHTS; series mostly up to 56 µM.

As for `O=C(OCC#CCSc1nnc(-c2c[nH]c3ccccc23)o1)c1ccc(F)cc1`, the Potency result in test [1] and in test [2] was “inactive” in each case.
For `O=C(Nc1cccc(-c2nn3c(=O)cc(N4CCNCC4)nc3s2)c1)C1CCNCC1`, the Potency entry in test [1] and in test [2] was “inactive” each time.
`O=C1CCCC2=C1C1(CCCC1)N=C(Nc1nc3ccccc3o1)N2`: the Potency entry in test [1] and in test [2] was “inactive” throughout.
Turning to `c1ccc(COc2cccc(-c3nc4ccccc4s3)c2)cc1`, the Potency result in test [1] and in test [2] was “inactive” each time.
On to `O=C(Cn1nc(C2CCCCC2)ccc1=O)NCCc1ccccc1`, for which the Potency entry in test [1] and in test [2] was “inactive” each time.
As for `COc1ccc(CCC(=O)NCCc2nc3ccccc3n2CCOc2ccc(C)cc2)cc1`, the Potency result in test [1] and in test [2] was “inactive” in each case.
`COCCN(CCOC)c1nc(C)nc2c1nc(-c1ccccc1)n2CCCN1CCCCC1C` (stereo not given): the Potency entry in test [1] and in test [2] was “inactive” each time.
Take `O=P(c1ccccc1)(c1ccccc1)c1cnc2ccccn12`: the Potency entry in test [1] and in test [2] was “inactive” throughout.
Turning to `CCCn1c(C)nc2c(N3CCN(C)CC3)nc(C)nc21`, the Potency entry in test [1] and in test [2] was “inactive” throughout.
Take `Cc1cc(C)nc(NC(=S)N2CCN(c3ccc(Cl)cc3[N+](=O)[O-])CC2)c1`: the Potency result in test [1] and in test [2] was “inactive” in each case.
On to `CC1=C(C(=O)Nc2ccccc2Cl)C(c2ccccc2Br)N=C(Nc2nc3ccccc3o2)N1` (stereo not given), for which the Potency entry in test [1] and in test [2] was “inactive” throughout.
In the case of `CC(=O)Nc1sc2c(c1-c1nc3ccccc3s1)CC(C)NC2` (stereo not given), the Potency result in test [1] and in test [2] was “inactive” in each case.
As for `CC(C)O[C@@H]1O[C@H](CO)[C@@H](O)[C@H](O)[C@H]1O`, the Potency entry in test [1] and in test [2] was “inactive” in each case.
Consider `Cc1cc2c(s1)c1cnn(Cc3ccc(-c4ccccc4)cc3)c(=O)c1n2C`, for which the Potency result in test [1] and in test [2] was “inactive” throughout.
Consider `O=S(=O)(c1ccc2c(c1)OCCO2)C1CCC(S(=O)(=O)c2c(F)cccc2F)CC1` (stereo not given), for which the Potency entry in test [1] and in test [2] was “inactive” in each case.
Take `COc1ccc(C2Nc3ccccc3C(=O)N2Cc2ccco2)cc1COc1ccccc1C` (stereo not given): the Potency entry in test [1] and in test [2] was “inactive” throughout.
Regarding `Cc1cc(N2C(=O)c3ccccc3C2=O)no1`, the Potency entry in test [1] and in test [2] was “inactive” each time.
With `Cc1ccc(-c2cc(C(=O)Nc3ccccc3C)c3ccccc3n2)cc1C`, the Potency entry in test [1] and in test [2] was “inactive” each time.
Consider `O=C(Nc1ccc2ccccc2c1)Nc1nnc(-c2ccncc2)s1`, for which the Potency result in test [1] and in test [2] was “inactive” in each case.
On to `CCCn1c(C)nc2c(NCCN3CCCCC3)nc(C)nc21`, for which the Potency entry in test [1] and in test [2] was “inactive” in each case.
As for `O=C(c1ccccc1)N(C(=O)c1ccccc1)c1ncnc2c1C(c1ccccc1)c1c(ccc3ccccc13)O2` (stereo not given), the Potency entry in test [1] and in test [2] was “inactive” each time.
In the case of `O=c1c2ccccc2nc2sc(Nc3cccc(N4CCN5CCCCC5C4)c3)nn12` (stereo not given), the Potency result in test [1] and in test [2] was “inactive” in each case.
Regarding `Cc1ccc(S(=O)(=O)Nc2cnccc2C(=O)Nc2nc(-c3cccc(Cl)c3)cs2)cc1`, the Potency result in test [1] and in test [2] was “inactive” each time.
Take `Cc1ccc(S(=O)(=O)N2CCN(c3nc(C#N)nc4ccccc34)CC2)cc1`: the Potency result in test [1] and in test [2] was “inactive” each time.
Consider `COc1cccc(Cn2ncc3c4sc(C)cc4n(C)c3c2=O)c1`, for which the Potency result in test [1] and in test [2] was “inactive” in each case.
As for `Cc1cccc(NC(=O)CN2CCC(c3ccccn3)CC2)c1`, the Potency entry in test [1] and in test [2] was “inactive” each time.
As to `N#Cc1cc(NC(=O)Nc2nnc(-c3ccncc3)s2)ccc1Cl`, the Potency result in test [1] and in test [2] was “inactive” in each case.
In the case of `CCN1CCN(C(=S)c2ccc(O)cc2)CC1`, the Potency result in test [1] and in test [2] was “inactive” throughout.
In the case of `COc1cc(O)c(C(CC(=O)N2CCOCC2)c2ccc(OC)c(OC)c2)c(OC)c1` (stereo not given), the Potency entry in test [1] and in test [2] was “inactive” throughout.
With `c1nc(NCC2CCCC2)c2cc(-c3ccc4c(c3)OCO4)ccc2n1`, the Potency entry in test [1] and in test [2] was “inactive” in each case.
As to `Cc1cccc(CNc2ccnc(-c3cc(C(F)(F)F)cc(C(F)(F)F)c3)n2)c1`, the Potency result in test [1] and in test [2] was “inactive” in each case.
Consider `O=C(CNC(=O)c1ccncc1)OC(C(=O)Nc1cc(C(F)(F)F)ccc1Cl)c1ccccc1` (stereo not given), for which the Potency result in test [1] and in test [2] was “inactive” throughout.
`Cn1nnnc1Sc1ncnc2scc(-c3cccc(Cl)c3)c12`: the Potency entry in test [1] and in test [2] was “inactive” in each case.
`Fc1ccc(-c2nc(-c3c(F)cccc3F)[nH]c2-c2ccncc2)cc1`: the Potency result in test [1] and in test [2] was “inactive” each time.
In the case of `CS(=O)(=O)c1ccc(-c2csc(N3CCC(C(N)=O)CC3)n2)cc1`, the Potency entry in test [1] and in test [2] was “inactive” each time.
